Experimental findings from PubChem BioAssay (EPA / NIEHS) are described below.

Experiment [1] in a line: ATG_CRE_CIS: Attagene CIS-FACTORIAL HepG2 Assay for human cAMP Responsive Element (CRE) binding protein 3 (AID 2282926). Conditions: HepG2 CRE cis-reporter, Attagene multiplexed mRNA; actives raise or lower the signal. In short, it runs like this: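 Capillary electrophoresis of 6-FAM-labelled, HpaI-digested PCR products quantified reporter transcripts. These came from HepG2 transiently transfected with cis-element reporters and exposed to test chemicals for 24 hours, with DMSO defining baseline activity.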

Experiment [2] addresses CCAAT/enhancer-binding protein beta (Homo sapiens) (UniProt P17676). Nature of the experiment: ATG_C_EBP_CIS: Attagene CIS-FACTORIAL HepG2 Assay for human CCAAT/Enhancer Binding Protein (C/EBP) beta (AID 2282927). Conditions: HepG2 Attagene cis-factorial transcription factor reporter; actives raise or lower the signal. In short, it runs like this:
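Following a 24 h incubation with test chemical, transfected HepG2 cells yielded RNA whose reporter transcripts were quantified by RT-PCR and fluorescent capillary electrophoresis, with DMSO serving as baseline for bidirectional fitting.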

Experiment [3] in a line: ATG_CMV_CIS: Attagene CIS-FACTORIAL HepG2 Assay for human CMV (Internal Marker) (AID 2282928).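 Note: endpoint acts as a background internal control marker rather than a target.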 As to conditions: HepG2 CMV promoter reporter, transcription factor profiling; actives raise or lower the signal. In short, it runs like this:
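Fluorescence intensity of RT-PCR-derived reporter fragments, resolved by capillary electrophoresis, gives the signal. HepG2 liver cells bearing transfected cis-element reporters were treated 24 h; activity in either direction was fit relative to DMSO-treated controls.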

Experiment [4] can be described thus: ATG_DR4_LXR_CIS: Attagene CIS-FACTORIAL HepG2 Assay for human Liver X Receptor (LXR), DR4 submotif (AID 2282929). Conditions: HepG2 Attagene DR4 cis-reporter, mRNA transcription; actives raise or lower the signal. In outline: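 Cells were transfected with multiple reporter transcription units, exposed to chemicals for 24 hours, then lysed for RNA. Reporter mRNA induction was measured by RT-PCR with capillary electrophoresis detection and fitted in both directions relative to DMSO.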

Experiment [5] can be described thus: ATG_AP_1_CIS: Attagene CIS-FACTORIAL HepG2 Assay for human Activator Protein 1 (AP-1) (AID 2282931). Conditions: HepG2 Attagene cis-factorial AP-1 reporter mRNA; actives raise or lower the signal. In short, it runs like this:
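Endogenous transcription-factor activity in human HepG2 liver cells is read through a cis-promoter reporter transcript, sampled 24 h after dosing. Detection uses RT-PCR with capillary electrophoresis; values come from bidirectional fitting relative to DMSO.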

Experiment [6] in a line: ATG_AP_2_CIS: Attagene CIS-FACTORIAL HepG2 Assay for human Activator Protein 2 (AP-2) (AID 2282932). Conditions: HepG2 AP-2 cis-reporter, Attagene transcription factor profiling; actives raise or lower the signal. In outline:
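Cells (HepG2) transfected with promoter-driven reporter constructs, treated 24 h. Total RNA reverse-transcribed, reporter cDNA PCR-amplified, FAM-labelled by primer extension, digested, resolved by capillary electrophoresis. Activity fitted both directions versus DMSO.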

Experiment [7] is described as follows: ATG_BRE_CIS: Attagene CIS-FACTORIAL HepG2 Assay for human Bone Morphogenetic Protein (BMP) Response Element (BRE) (AID 2282933). Conditions: HepG2 BMP response element reporter, Attagene transcription factor profiling; actives raise or lower the signal. In short, it runs like this: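 HepG2 cells transiently transfected with CIS reporter units (endogenous TF activity, BMP response element), dosed 24 h. Reporter mRNA quantified by RT-PCR, fluorescent labelling and capillary electrophoresis; bidirectional fit vs DMSO baseline.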

In experiment [8] the target is Transcription factor E2F1 (Homo sapiens) (UniProt Q01094). Nature of the experiment: ATG_E2F_CIS: Attagene CIS-FACTORIAL HepG2 Assay for human E2F Transcription Factor 1 (AID 2282935). Conditions: HepG2 Attagene cis-reporter, E2F reporter RNA transcripts; actives raise or lower the signal. In outline:
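First, HepG2 cells were transfected with reporter transcription units. Next, they were dosed for 24 h. Then RNA was isolated, converted to cDNA, PCR-amplified, FAM-labeled, HpaI-digested and analyzed by capillary electrophoresis.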

Experiment [9] is described as follows: ATG_E_Box_CIS: Attagene CIS-FACTORIAL HepG2 Assay for human Enhancer Box (E-box) (AID 2282936). Conditions: HepG2 E-box cis-reporter transcription, actives raise or lower the signal. In outline: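 Endogenous transcription factor activity was sensed in human HepG2 liver cells through transfected cis-promoter reporter units. After 24 h of dosing, total RNA was reverse-transcribed and reporter cDNA resolved by capillary electrophoresis.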

Experiment [10] is described as follows: ATG_M_61_CIS: Attagene CIS-FACTORIAL HepG2 Assay for M61 Transcription Factor (Internal Marker) (AID 2282937). Conditions: HepG2 Attagene CIS-FACTORIAL M61 internal marker reporter; actives raise or lower the signal. In short, it runs like this: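 Cells were transfected with reporter units under cis-regulatory promoters, treated with chemicals for 24 h, then lysed for RNA. Reporter transcripts were quantified by RT-PCR and capillary electrophoresis, and activity was fitted bidirectionally against DMSO.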

Experiment [11] in a line: ATG_EGR_CIS: Attagene CIS-FACTORIAL HepG2 Assay for human Early Growth Response 1 (EGR1) (AID 2282938). Conditions: HepG2 Attagene CIS-FACTORIAL EGR reporter mRNA; actives raise or lower the signal. In outline: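 Endogenous TF activity in HepG2 liver cells was gauged through cis-promoter reporter constructs transiently transfected. After 24 h dosing, reporter mRNA was quantified by RT-PCR and capillary electrophoresis, and curves fitted in both directions versus DMSO.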

A short description of experiment [12]: ATG_Ets_CIS: Attagene CIS-FACTORIAL HepG2 Assay for human Erythroblast Transformation Specific (ETS) (AID 2282941). As to conditions: HepG2 ETS cis-reporter transcription, actives raise or lower the signal. In short, it runs like this:
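Multiplexed reporter transcript profiling: HepG2, 24 h treatment, total RNA to cDNA, PCR, 6-FAM labelling, HpaI cut, capillary electrophoresis. Gain- or loss-of-signal fitted against DMSO.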

The nature of experiment [13]: ATG_FoxO_CIS: Attagene CIS-FACTORIAL HepG2 Assay for human Forkhead box O (FoxO) (AID 2282943). Conditions: HepG2 Attagene cis-reporter, FoxO element, mRNA; actives raise or lower the signal. In outline:
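Values reflect reporter mRNA induction or loss in HepG2 cells 24 h post-dosing, fitted bidirectionally with DMSO as negative control and baseline. Detection used RT-PCR and fluorescence capillary electrophoresis.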

Experiment [14] can be described thus: ATG_GATA_CIS: Attagene CIS-FACTORIAL HepG2 Assay for human GATA Binding Protein (AID 2282944). Conditions: HepG2 GATA cis-element reporter, Attagene multiplex mRNA; actives raise or lower the signal. In outline: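 HepG2 cells transiently transfected with multiplexed cis-element reporter units measure endogenous GATA activity; after 24 h compound exposure, reporter mRNA quantified by RT-PCR and capillary electrophoresis. Changes fitted in both directions vs DMSO.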

The nature of experiment [15]: ATG_GLI_CIS: Attagene CIS-FACTORIAL HepG2 Assay for human Zinc Finger Protein GLI1 (AID 2282945). Conditions: HepG2, Attagene cis-factorial reporter mRNA, GLI element; actives raise or lower the signal. In outline: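 HepG2 cells transiently transfected with cis-promoter multiplexed reporter units report endogenous transcription factor activity. After 24 h chemical exposure, reporter mRNA was quantified by RT-PCR, 6-FAM labelling, HpaI digestion and capillary electrophoresis, with bidirectional fitting against DMSO.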

The nature of experiment [16]: ATG_ISRE_CIS: Attagene CIS-FACTORIAL HepG2 Assay for human Interferon Regulatory Factor 1 (IRF1) binding to an Interferon-Stimulated Response Element (ISRE) (AID 2282948). Conditions: HepG2 ISRE cis-reporter (Attagene), mRNA transcription readout; actives raise or lower the signal. In outline: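 Signal reflects induction or loss of ISRE-linked reporter mRNA in transiently transfected HepG2 cells after a 24 h treatment, detected by fluorescent RT-PCR fragments on capillary electrophoresis and normalised to DMSO.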

A short description of experiment [17]: ATG_M_32_CIS: Attagene CIS-FACTORIAL HepG2 Assay for M32 Transcription Factor (Internal Marker) (AID 2282949).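 Note: background control marker of the multiplexed CIS panel rather than a real target.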 As to conditions: HepG2 Attagene cis-factorial M32 reporter, mRNA; actives raise or lower the signal. In short, it runs like this: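 HepG2 human liver cells transiently transfected with cis-promoter-driven multiple reporter transcription units, dosed 24 h. Reporter mRNA quantified by RT-PCR, FAM-labelled primer extension, HpaI digest and capillary electrophoresis; bidirectional fit versus DMSO baseline.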

Experiment [18] is described as follows: ATG_M_06_CIS: Attagene CIS-FACTORIAL HepG2 Assay for M06 Transcription Factor (Internal Marker) (AID 2282950). As to conditions: HepG2 Attagene CIS-FACTORIAL M06 internal marker reporter; actives raise or lower the signal. In outline: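 Internal background marker within multiplexed cis-reporter HepG2 system. Cells transiently transfected, dosed 24 h; reporter mRNA measured by RT-PCR, HpaI digestion and capillary electrophoresis. Bidirectional fit relative to DMSO.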

In experiment [19] the target is Paired box protein Pax-6 (Homo sapiens) (UniProt P26367). Nature of the experiment: ATG_Pax6_CIS: Attagene CIS-FACTORIAL HepG2 Assay for human Paired Box 6 (PAX6) (AID 2282956). As to conditions: HepG2 CIS-FACTORIAL PAX6 reporter transcription, RNA readout; actives raise or lower the signal. In outline:
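Values derive from bidirectional curve fitting of reporter mRNA signal relative to DMSO. HepG2 cells bearing transfected cis-regulated MRTUs were exposed for 24 h; transcripts were read by RT-PCR and capillary electrophoresis.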

A short description of experiment [20]: ATG_PXRE_CIS: Attagene CIS-FACTORIAL HepG2 Assay for human Pregnane X Receptor Element (PXRE) (AID 2282957). As to conditions: HepG2 Attagene CIS-FACTORIAL PXRE reporter, mRNA; actives raise or lower the signal. In outline: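 Fluorescent capillary electrophoresis of amplified reporter cDNA gave the signal, collected 24 h after dosing HepG2 cells that held transfected cis-element reporter constructs.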

Activity calls are given as the source filed them. Rule for the calls: active = hit-call score of the fitted dose curve at least 0.9, where 1 is the maximum; inactive = score below 0.9.

Chain of Transcription factor E2F1 (Homo sapiens) (Q01094 whole entry, looked up): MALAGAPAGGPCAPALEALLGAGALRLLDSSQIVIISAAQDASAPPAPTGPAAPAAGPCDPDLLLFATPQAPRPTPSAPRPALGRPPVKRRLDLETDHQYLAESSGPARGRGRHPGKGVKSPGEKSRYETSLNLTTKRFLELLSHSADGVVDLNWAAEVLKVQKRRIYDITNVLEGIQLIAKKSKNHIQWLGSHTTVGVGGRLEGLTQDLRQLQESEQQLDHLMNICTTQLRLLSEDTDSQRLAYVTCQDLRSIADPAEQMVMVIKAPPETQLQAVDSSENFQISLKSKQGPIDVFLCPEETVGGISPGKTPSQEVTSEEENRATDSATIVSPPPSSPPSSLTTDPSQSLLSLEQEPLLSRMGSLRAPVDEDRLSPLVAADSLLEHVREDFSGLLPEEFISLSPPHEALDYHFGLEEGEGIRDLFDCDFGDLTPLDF
Chain of CCAAT/enhancer-binding protein beta (Homo sapiens) (P17676 whole entry, looked up): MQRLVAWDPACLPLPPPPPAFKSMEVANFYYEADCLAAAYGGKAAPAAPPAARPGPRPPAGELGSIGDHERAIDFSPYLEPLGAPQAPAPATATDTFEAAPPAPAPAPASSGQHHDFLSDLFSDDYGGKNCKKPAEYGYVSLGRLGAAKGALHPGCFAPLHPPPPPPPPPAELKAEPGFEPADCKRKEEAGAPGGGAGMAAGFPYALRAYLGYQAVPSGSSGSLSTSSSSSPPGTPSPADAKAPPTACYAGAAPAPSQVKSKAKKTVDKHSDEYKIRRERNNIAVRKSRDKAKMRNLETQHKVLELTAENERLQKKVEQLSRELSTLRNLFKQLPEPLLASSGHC
Chain of Paired box protein Pax-6 (Homo sapiens) (P26367 whole entry, looked up): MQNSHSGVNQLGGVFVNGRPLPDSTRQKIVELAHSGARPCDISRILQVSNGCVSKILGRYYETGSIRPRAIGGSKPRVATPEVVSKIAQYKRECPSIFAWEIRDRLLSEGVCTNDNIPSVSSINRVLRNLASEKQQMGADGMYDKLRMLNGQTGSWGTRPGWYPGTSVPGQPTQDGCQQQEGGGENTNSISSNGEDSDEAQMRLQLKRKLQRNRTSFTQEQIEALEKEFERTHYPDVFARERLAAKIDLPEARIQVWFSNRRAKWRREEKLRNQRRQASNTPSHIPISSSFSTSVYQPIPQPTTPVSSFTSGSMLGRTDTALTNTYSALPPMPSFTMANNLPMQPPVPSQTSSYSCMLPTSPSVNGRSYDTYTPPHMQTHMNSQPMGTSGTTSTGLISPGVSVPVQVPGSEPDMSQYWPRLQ

Consider `COC(OC)C(C)c1ccccc1` (stereo not given), for which the compound was called inactive in experiment [1], in experiment [2], in [3], in experiment [4], in experiment [5] and in [6]. Also, the result in experiment [7], in [8], in [9], in experiment [10], in [11] and in [12] was inactive. The outcome in experiment [13], in [14], in experiment [15], in experiment [16], in experiment [17] and in experiment [18] was inactive. The outcome in [19] was inactive. Further, the AC50 in experiment [20] was 27.2 µM (active).

As for `CN1CCCC1`, the call in [1], in experiment [2], in experiment [3], in experiment [4], in [5] and in [6] was inactive. Moreover, the call in experiment [7], in experiment [8], in experiment [9], in experiment [10], in experiment [11] and in experiment [12] was inactive. Further, the compound was classed as inactive in [13], in experiment [14], in [15], in [16], in [17] and in experiment [18]. The call in [19] and in experiment [20] was inactive.

Consider `CC/C=C\CC1=C(C)CCC1=O`, for which the compound was classed as inactive in experiment [1], in [2], in experiment [3], in [4], in [5] and in experiment [6]. The compound was called inactive in [7], in experiment [8], in [9], in [10], in experiment [11] and in experiment [12]. The compound was called inactive in [13], in experiment [14], in [15], in [16], in experiment [17] and in experiment [18]. Further, the call in experiment [19] was inactive. The AC50 in experiment [20] was 6.38 µM (active).

For `CCCCn1cc[n+](C)c1`, the outcome in [1], in experiment [2], in [3], in experiment [4], in experiment [5] and in experiment [6] was inactive. Moreover, the call in experiment [7], in experiment [8], in [9], in experiment [10], in experiment [11] and in [12] was inactive. The result in [13], in experiment [14], in experiment [15], in [16], in experiment [17] and in [18] was inactive. Further, the call in experiment [19] and in [20] was inactive.

As for `CCCOCCC`, the outcome in [1], in experiment [2], in experiment [3], in experiment [4], in experiment [5] and in [6] was inactive. Besides, the outcome in experiment [7], in experiment [8], in experiment [9], in experiment [10], in [11] and in experiment [12] was inactive. Besides, the compound was classed as inactive in experiment [13], in [14], in [15], in experiment [16], in experiment [17] and in experiment [18]. Besides, the compound was called inactive in experiment [19] and in experiment [20].

As to `Nc1nnc(-c2ccc([N+](=O)[O-])o2)o1`, the compound was called inactive in [1], in experiment [2], in experiment [3], in experiment [4], in experiment [6] and in experiment [7]. Also, the call in experiment [8], in experiment [9], in experiment [10], in [11], in [12] and in experiment [13] was inactive. For the same compound, the compound was classed as inactive in [14], in [15], in experiment [16], in experiment [17], in experiment [18] and in experiment [19]. Besides, the outcome in experiment [20] was inactive. The AC50 in [5] is 33.4 µM (active).

In the case of `CCCC(=O)OC`, the outcome in experiment [1], in experiment [2], in experiment [3], in [4], in experiment [5] and in experiment [6] was inactive. Also, the call in [7], in experiment [8], in [9], in experiment [10], in experiment [11] and in experiment [12] was inactive. The outcome in [13], in [14], in experiment [15], in [16], in [17] and in experiment [18] was inactive. The call in experiment [19] and in [20] was inactive.

Broadly, the AC50 is the midpoint of the concentration-response curve, whichever way the signal moves.
